# Only some compounds are listed: those with a hit (about 4% of all), similar ones and a draw of the others.
# TRHR agonist: qHTS for Small Molecule Agonists and Allosteric Enhancers of Human TRH Receptor: Primary Screen for Agonists; Thyrotropin-releasing hormone receptor (Homo sapiens), P34981; TRHR cells, calcium flux fluo-8, FDSS agonist mode; activation, % at 2 µM; actives 0.18% (n = 360,000); AID 493084, 2011; note: 0% is about no effect
#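 In this calcium-flux screen, cells bearing human TRHR are dye-loaded with fluo-8, baselined for 10 cycles, then exposed to library compounds; positive kinetic calcium responses during the agonist phase mark hits, with TRH as control.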
# D1 potentiator: Potentiators of Human D1 Dopamine Receptor: qHTS | actives 0.036% (n = 360,000) | HEK293 TREx D1 cells, calcium flux, dopamine EC20 potentiation | potentiation, % at 10 µM | D(1A) dopamine receptor (Homo sapiens), P21728; in the data active = potentiation above about 30%; note: 0% is about no effect
# Target sequence (P21728 whole entry, looked up): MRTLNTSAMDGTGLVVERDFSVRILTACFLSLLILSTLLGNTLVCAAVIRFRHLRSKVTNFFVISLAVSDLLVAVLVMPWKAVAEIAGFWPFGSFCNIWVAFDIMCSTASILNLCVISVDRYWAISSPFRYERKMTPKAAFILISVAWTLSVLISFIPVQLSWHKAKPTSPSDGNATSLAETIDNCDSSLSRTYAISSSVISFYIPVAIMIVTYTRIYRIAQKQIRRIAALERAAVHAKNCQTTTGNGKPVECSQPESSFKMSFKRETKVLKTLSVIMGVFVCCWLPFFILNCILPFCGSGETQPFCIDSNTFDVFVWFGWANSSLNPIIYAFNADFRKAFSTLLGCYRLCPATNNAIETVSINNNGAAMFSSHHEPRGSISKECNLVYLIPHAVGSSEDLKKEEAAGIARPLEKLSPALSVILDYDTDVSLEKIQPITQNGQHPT
# GRP78 ERSR act: qHTS for Inducers of the Endoplasmic Reticulum Stress Response (ERSR) in Human Glioma: qHTS | U87-MG GRP78 promoter luciferase reporter, 16 h | Potency, µM, for inactives: at the highest dose activation, usual class: activators | actives 0.02% (n = 420,000) | AID 602332, 2012; active = well fitted activation curve with a large enough effect; note: potency is the fitted concentration of half-maximal effect; series mostly up to about 76 µM; % of control where 0% means no effect; nearly all actives have a fitted effect of over 35% in size
#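 Stably transfected U87-MG glioma cells carrying a GRP78-based luciferase sensor; 16 h compound incubation. Luminescence end-point read 10 min after Bright-Glo addition at room temperature.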
# TRHR enhancer: qHTS for Small Molecule Agonists and Allosteric Enhancers of Human TRH Receptor: Primary Screen for Enhancers; Thyrotropin-releasing hormone receptor (Homo sapiens), P34981; TRHR cells, fluo-8 calcium fluorescence, EC20 TRH enhancement; enhancement, % at 2 µM; actives 0.66% (n = 360,000); AID 493056, 2011; in the data active = enhancement above about 30%; note: 0% is about no effect
#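 Enhancer read-out: after compound pinning and an initial kinetic agonist-mode read, an EC20 of TRH (10 nM final) was injected and fluo-8 calcium signal (Ex 480/Em 530) followed at 1 s/cycle for 100 cycles in TRHR-expressing cells.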
# D1 agonist: Allosteric Agonists of the Human D1 Dopamine Receptor: qHTS. D(1A) dopamine receptor (Homo sapiens), P21728. HEK293 T-REx D1 cells, calcium flux, agonist mode. activation, % at 2 µM. actives 1% (n = 360,000); note: 0% is about no effect
#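 Inducible HEK293 T-REx D1 cells, force-coupled to calcium signalling, were plated at 4000 cells/well with tetracycline and held overnight at 30 C. After no-wash calcium dye loading, compound-evoked calcium rise over 180 s flagged agonists.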
# D1 antag: Antagonist of Human D 1 Dopamine Receptor: qHTS; D(1A) dopamine receptor (Homo sapiens), P21728; HEK293 TREx D1 cells, calcium flux, dopamine EC80; active compounds read low; activity change, negative = inhibition, % at 10 µM; actives 3.2% (n = 360,000); AID 504652, 2011; in the data active = activity change below about -30%; note: % is set by controls: 0 for no effect and ±100 for the full control effect
#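 HEK293 T-REx cells expressing inducible, force-coupled D1 receptor; no-wash Ca dye, 30–90 min RT. Cmpd → 180 s read at 1 Hz → EC80 DA → 180 s read.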
# Numbers without * were called inactive; · = no result shown. Cut-off read from the data, not from the text of the source, unless noted: active = activation above about 30%; inactive = the rest.
SMILES,TRHR agonist,D1 potentiator,GRP78 ERSR act,TRHR enhancer,D1 agonist,D1 antag
CC(=O)c1cccc(NC(=O)C2CC(=O)N(c3cccc(C)c3C)C2)c1 (configuration not stated),0.0,-6.3,1.5%,-2.4,4.6,6.4
Nc1c(C(=O)c2ccccc2)sc(Nc2ccc(Cl)c(Cl)c2)c1C(=O)Nc1ccccc1,0.2,3.2,-2.9%,15.5,7.8,32.6
CCOC(=O)c1c(NC(=O)C2c3ccccc3Oc3ccccc32)sc(C(=O)N(CC)CC)c1C,1.2,0.2,-4.0%,5.7,18.4,-6.9
Cc1cc(N2CCN(C)CC2)ccc1NC(=O)c1cccc(S(=O)(=O)N2CCc3ccccc3C2)c1,0.2,-12.4,-12.5%,-2.5,15.7,-87.3*
O=C(CCNS(=O)(=O)c1ccc(Cl)cc1)N1CCOCC1,-0.7,-5.5,-4.4%,1.8,1.6,-32.0*
O=C(NC(=S)NNC(=O)c1ccccc1O)c1ccccc1,2.7,-1.1,6.0%,1.0,2.4,-9.5
CCc1cccc(C)c1NC(=O)c1cccnc1,0.8,-5.4,-1.9%,8.6,2.7,-31.6*
COC(=O)c1ccc(NC(=O)c2nn(C)c3c2COc2ccccc2-3)cc1,0.7,-3.7,-5.2%,-21.0,10.0,0.9
O=C1C(=O)N(c2cccc(Cl)c2)C(c2ccccc2[N+](=O)[O-])/C1=C(\O)c1ccccc1 (configuration not stated),1.4,-9.4,0.9%,-2.0,2.5,-51.0*
Cc1ccc([N+](=O)[O-])cc1NC(=O)Nc1cccc(F)c1,3.3,-6.0,-2.8%,-10.0,25.3,-51.1*
Cc1cc(C)c(-c2cc(C)nc3ncnn23)c(C)c1,0.5,4.0,-0.7%,0.9,3.3,-4.5
CCOc1ccc(S(=O)(=O)N2CCN(Cc3ccccc3)CC2)cc1,-1.2,0.7,-3.2%,6.6,4.7,-39.2*
COc1ccc(S(=O)(=O)NCc2cccnc2)cc1Br,0.2,-6.2,-2.9%,-2.4,14.9,-32.0*
O=C(Cn1cncn1)N/N=C/c1ccc(Cl)cc1,0.4,-1.7,-4.2%,-0.3,2.7,-2.6
Cc1cc(NC(=O)c2ccc(NC(=O)C(C)C)cc2)no1,0.1,10.7,-2.8%,-1.5,-0.4,3.4
COc1ccc(CCNC(=O)c2ccccc2NC(=O)CN2CCN(c3ccccc3O)CC2)cc1,0.0,-4.9,-4.3%,8.7,-0.5,3.8
CCc1cccc2cc3c(N)c(C(=O)Nc4ccc(S(=O)(=O)N5CCCC5)cc4)sc3nc12,23.3,-0.5,-3.1%,-2.7,60.1*,11.7
Clc1cccc(/C=N/N2CCN(Cc3ccccc3)CC2)c1,0.1,-2.8,2.8%,1.0,4.8,-32.5*
Cc1ccc(-c2nnc(Nc3ccc(CC(N)=O)cc3)c3ccccc23)cc1S(=O)(=O)NCCO,0.4,-7.7,-4.5%,-11.0,-0.4,4.8
Cc1ccccc1N(C(=O)Cn1nnc(-c2ccc(F)cc2)n1)C(C(=O)NC(C)(C)C)c1ccncc1 (configuration not stated),0.5,-3.6,-0.8%,-11.6,14.0,-34.6*
CCc1ccc(NC(=O)CC2C(=O)N(c3cccc(C)c3)C(=O)N2Cc2ccc(F)cc2)cc1 (configuration not stated),-0.3,-2.6,-1.9%,0.4,2.6,-4.2
Cc1ccc(Cl)cc1Nc1sc(C(=O)c2ccccc2)c(N)c1S(=O)(=O)c1ccccc1,5.8,2.6,-1.8%,-9.8,53.7*,-50.9*
CCc1ccc(S(=O)(=O)c2nnn3c2nc(NC2CCCC2)c2sccc23)cc1,0.6,-5.8,1.4%,-2.3,3.6,-31.5*
CN1CCN(C2=Nc3c(Cl)cc(Cl)c4cccc2c34)CC1,5.5,-1.9,-4.1%,-1.2,5.8,-8.8
COc1ccc(OC)c(Nc2c3c(nc4ccccc24)CCC3)c1,-2.0,-4.8,-9.5%,3.2,1.9,-19.7

# High-throughput results as filed in PubChem BioAssay.
